High-throughput results deposited in PubChem BioAssay by National Center for Advancing Translational Sciences (NCATS).
Cruzain inh noDet: cruzain (T. cruzi) inhibition without detergent; purified cruzain, Z-FR-AMC fluorescence, no detergent; 2.3% of 200,000 active; P25779; Potency, µM, usual class: inhibitors; AID 1476; further: nearly all actives have a fitted effect of over 40% in size
Target sequence (P25779 123-467 limits assumed): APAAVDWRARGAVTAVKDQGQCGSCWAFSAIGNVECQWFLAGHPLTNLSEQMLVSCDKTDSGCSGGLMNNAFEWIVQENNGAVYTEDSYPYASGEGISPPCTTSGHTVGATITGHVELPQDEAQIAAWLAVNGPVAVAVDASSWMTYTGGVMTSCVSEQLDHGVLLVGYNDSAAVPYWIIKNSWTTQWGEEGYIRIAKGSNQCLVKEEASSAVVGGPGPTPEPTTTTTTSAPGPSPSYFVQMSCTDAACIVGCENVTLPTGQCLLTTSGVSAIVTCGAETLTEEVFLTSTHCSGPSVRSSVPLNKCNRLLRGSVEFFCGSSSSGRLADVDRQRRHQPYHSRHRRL
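Detergent-free condition (0.00005% Triton X-100) in acetate buffer pH 5.5 with DTT. 1.5 nM enzyme and compound were pre-mixed 15 min, then 2 uM Z-FR-AMC substrate added; reaction progress from fluorescence change between first and third reads (60 s).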
Cruzain Triton: cruzain (T. cruzi) inhibition with detergent | purified cruzain, Z-FR-AMC fluorescence, 0.01% Triton | Potency, µM, usual class: inhibitors | 0.43% of 200,000 active | AID 1478; further: nearly all actives have a fitted effect of over 40% in size
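Steps: dispense cruzain (1.5 nM final) in acetate buffer pH 5.5 with DTT and 0.01% Triton X-100; pin-transfer compounds; incubate 15 min RT; add Z-FR-AMC (2 uM final); read fluorescence every 30 s, using the 60 s intensity change.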
Of the large screens only hits and unclear results are named; the others gave an inactive call; ! = not confirmed by another sample. Shown are actives, neighbours in structure and some others; about 2.6% of the full set was active somewhere. The call rests on the fitted dose curve; in most records, active means well fitted curve in the direction sought with a large enough effect; inconclusive means small, poorly fitted or top-dose-only effect, or another doubt; inactive means no such curve, though single readings can be large; an effect the other way counts as inactive or inconclusive.

CCOC(=O)c1ccccc1NC(=O)CCc1c(C)nc2ncnn2c1C	none
CCOCCc1nn2c(=O)cc(COC(=O)c3ccccc3Br)nc2s1	none
O=c1oc(-c2ccco2)nc2ccccc12	none
CC1CCN(C2=C(NS(=O)(=O)c3ccc(Cl)cc3)C(=O)c3ccccc3C2=O)CC1	none
N#Cc1ccc(N/N=C/c2cn(-c3ccccc3)nc2-c2ccccc2)c([N+](=O)[O-])c1	Cruzain inh noDet 5µM
O=C(NCCOCCn1c(=O)oc2ccccc21)Nc1ccc(Cl)cc1	none
CCOC(=O)c1ccc(NC(=O)c2c(NCc3cccs3)sc3c2CCCCC3)cc1	none
CCOC(=O)c1c(NC(=O)c2ccccc2)sc2c(O)c(CN(CC)CC)ccc12	Cruzain inh noDet 16µM
O=C(Nc1ccccc1)N(Cc1c[nH]c2ccccc12)C1CCCCCC1	none
O=C(CSc1nnc2c3ccccc3c3ccccc3c2n1)Nc1ccccc1	Cruzain inh noDet 4µM
O=c1cc(CN2CCN(c3ccccc3)CC2)c2cc(O)c(-c3ccccc3)cc2o1	Cruzain inh noDet 10µM
O=C(Cn1c(=O)oc2cc(S(=O)(=O)N3CCCCC3)ccc21)NCc1ccc(Cl)cc1	Cruzain inh noDet inconclusive
CC(=O)Nc1ccc2nc(SCCOc3ccccc3Cl)sc2c1	Cruzain inh noDet inconclusive
CN1/C(=C\C(=O)Nc2ccc(Cl)cc2)C(C)(C)c2ccccc21	none
OC[C@@H]1[C@@H](c2ccc(Cl)cc2)C(c2cccc(Cl)c2)=NN1c1ccccc1	Cruzain inh noDet 25µM
Cc1cccc(-n2c(=O)c3c(c4cc(C)ccc4n3C)n(C)c2=O)c1	none
O=C1OC(/C=C/c2ccccc2)=NC/1=C/C=C/c1ccccc1	Cruzain inh noDet inconclusive, Cruzain Triton 5µM
COc1ccc(-c2csc3ncnc(Nc4ccc(OC)cc4OC)c23)cc1	none
COc1cccc(/C=C/c2nc(C#N)c(NC3CCCCC3)o2)c1	none
COc1ccc2c(c1)c(CC(=O)Nc1cc(C)ccc1C)c(C)n2C(=O)c1ccc(Cl)cc1	Cruzain inh noDet 12.6µM
CC(C)C[C@H](NC(=O)C1OC1C(=O)O)C(=O)NCCCCN=C(N)N (some centres not stated)	Cruzain inh noDet 0.04µM, Cruzain Triton 0.079µM
CC(C)c1ccc(N2C(=O)CC(Sc3ncn[nH]3)C2=O)cc1 (configuration not stated)	Cruzain inh noDet 4µM
O=C(Cn1ncc2c3ccccc3n(Cc3cccc(Cl)c3)c2c1=O)NCCC1=CCCCC1	none
Cc1ccc(N=C2NC(=O)/C(=C/c3cccs3)S2)cc1C	Cruzain inh noDet inconclusive
O=c1oc2ccccc2cc1-c1nc(-c2cccc(Cl)c2)cs1	none
Cc1sc(-n2cccc2)c(C(C)NC(=O)Nc2ccccc2Cl)c1C (configuration not stated)	Cruzain inh noDet inconclusive
O=C(NCc1ccco1)c1ccc2c(c1)N(Cc1cccc(Cl)c1)C(=O)c1ccccc1S2=O (configuration not stated)	Cruzain inh noDet inconclusive
O=C(/C=C/c1ccc2c(c1)OCO2)Nc1nc(-c2ccc(F)cc2F)cs1	Cruzain inh noDet 7.9µM
COc1ccc(C(=O)COC(=O)c2cc(-c3ccccc3)nc3c(C)cccc23)cc1	none
CN(C)S(=O)(=O)c1ccc(C(=O)Nc2nnc(SCc3cccc4ccccc34)s2)cc1	Cruzain inh noDet inconclusive
Cc1ccc2c(c1)C1CCCC3C1N2CC(=O)N3Cc1ccccc1 (configuration not stated)	Cruzain inh noDet 13µM
CC(C)(C)c1ccc(/C=C/C(=O)c2ccc(NC3=NCCCS3)cc2)cc1	Cruzain inh noDet 31.6µM
CC1Cc2ccccc2N1Cc1nc2scc(-c3cccs3)c2c(=O)[nH]1 (configuration not stated)	Cruzain inh noDet 15.8µM
CCSc1nnc2c(n1)OC(c1sccc1C)N(C(C)=O)c1ccccc1-2 (configuration not stated)	none
O=C(NCCc1ccccc1)c1ccc2c(c1)N(Cc1ccc(Cl)cc1)C(=O)CS2	Cruzain inh noDet inconclusive
CCOc1ccc(C(=O)Nc2cc(-c3ccccc3)no2)cc1	Cruzain inh noDet 20µM
COc1ccc(CNC(=O)c2cccs2)cc1	none
CCOC(=O)c1c(NC(=S)Nc2ccc(Cl)cc2)sc(C)c1C	Cruzain inh noDet 3.98µM
C#CCn1cnc2c(cnn2-c2ccc(F)cc2)c1=O	none
COC(=O)c1ccccc1NC(=O)Cc1nc(-c2ccc(OC)cc2)no1	none
c1cc2c(cc1Nc1nc(-c3ccc4c(c3)OCO4)cs1)OCCO2	Cruzain inh noDet 10µM
CS(=O)(=O)Nc1ccc(Cc2noc(-c3ccc4[nH]cc(CCN)c4c3)n2)cc1	Cruzain inh noDet 32µM
OCc1ccccc1N=c1ssnc1Cl	Cruzain inh noDet 25µM
Cc1sc(NC(=O)/C=C/c2ccc(C(C)C)cc2)c(C#N)c1C	Cruzain inh noDet 25µM
Cc1ccc(CNC(=O)c2nnn(CC(=O)Nc3cc(C)ccc3C)c2N)cc1	none
Cc1ccc(S(=O)(=O)N[C@H](CO)C(=O)O)cc1	none
CCc1cccc(NC(=O)CN2c3ccccc3S(=O)(=O)c3ccccc32)c1	none
Cc1cc(C)cc(NC(=O)N2CCC(C(N)=O)(N3CCCCC3)CC2)c1	none
CCOc1ccc2nc(SCC(=O)N3c4ccccc4Sc4ccccc43)c(C#N)cc2c1	Cruzain inh noDet 4µM
COc1ccc(-n2c3c(cc(-c4nc(-c5ccc(Cl)cc5)cs4)c2=O)C(=O)CC(C)(C)C3)cc1Cl	none
O=S(=O)(NCc1ccccc1)c1ccc2[nH]c3c(c2c1)CCCCC3	Cruzain inh noDet inconclusive
O=C(Nc1ccccc1Cl)C1CCN(c2nc3ccccc3nc2C(F)(F)F)CC1	none
CCN(C(=O)CCS(=O)(=O)c1ccc2c(c1)CCN2C(C)=O)c1cccc(C(F)(F)F)c1	none
COc1cc2ccc(=O)oc2cc1O	Cruzain inh noDet 31.6µM, Cruzain Triton 25.1µM!
COc1ccc(C(=O)NC(=S)Nc2ccccc2N2CCOCC2)cc1Br	Cruzain inh noDet inconclusive
Cc1nn(-c2ccccc2)c(Cl)c1/C=C1\SC(=S)N(C)C1=O	none
CC(C)COc1ccc(C(=O)NCC2(N3CCN(C)CC3)CCCCC2)cc1	none
Cc1cc(N)n2nc(-c3ccccc3)cc2n1	none
Cc1ccc(CN2CCSc3ccc(C(=O)N4CCN(c5cccc(C)c5C)CC4)cc32)cc1	Cruzain inh noDet inconclusive
O=C(Nc1nc2n(n1)C(c1ccccc1)C=C(c1ccccc1)N2)c1ccccc1 (configuration not stated)	none
Cc1cccc(NCCC(=O)c2ccc(Br)cc2)c1	none
N#Cc1cccc(-c2nc(NCCN3CCOCC3)c3ccccc3n2)c1	none
CCN1C(=O)/C(=C/C=C2/Sc3ccc4ccccc4c3N2CCO)SC1=S	none
Cc1ccccc1NC(=O)Cn1nnc(S(=O)(=O)c2ccc(C(C)(C)C)cc2)c1N	Cruzain inh noDet 7.9µM
COC(=O)c1c(NC(=O)CSc2nc3ccccc3c(=O)n2Cc2ccco2)sc(C)c1C	Cruzain inh noDet 25µM
CCOC(=O)c1c(NC(=O)CSc2c[nH]c3ccccc23)sc2c1CCC2	Cruzain inh noDet 31.6µM
CC1Cc2nc(SCC(=O)Nc3ccc4c(c3)OCO4)n(Cc3ccccc3)c(=O)c2S1 (configuration not stated)	Cruzain inh noDet 32µM
Cc1ccc(NC(=O)Cn2nnc(C(=O)NCc3cccs3)c2N)cc1	Cruzain inh noDet inconclusive
